# Measured values taken from ChEMBL document CHEMBL3988442, “University of Dundee, Small-Polar-MMV Screening Library” (2021).
# For some assays here: Results with a measured potency or affinity are listed apart.
# Experiments:
# Set-up in all cases: scale not given: direction of the effect not stated beside the values
# [1] = target: Protein translocase subunit SecA (Escherichia coli (strain K12)) (UniProt P10408); assay: Assay to Identify E. coli SecA ATPase Inhibitors; format: functional; conditions: 30 µM
# Chain of Protein translocase subunit SecA (Escherichia coli (strain K12)) (P10408 whole entry): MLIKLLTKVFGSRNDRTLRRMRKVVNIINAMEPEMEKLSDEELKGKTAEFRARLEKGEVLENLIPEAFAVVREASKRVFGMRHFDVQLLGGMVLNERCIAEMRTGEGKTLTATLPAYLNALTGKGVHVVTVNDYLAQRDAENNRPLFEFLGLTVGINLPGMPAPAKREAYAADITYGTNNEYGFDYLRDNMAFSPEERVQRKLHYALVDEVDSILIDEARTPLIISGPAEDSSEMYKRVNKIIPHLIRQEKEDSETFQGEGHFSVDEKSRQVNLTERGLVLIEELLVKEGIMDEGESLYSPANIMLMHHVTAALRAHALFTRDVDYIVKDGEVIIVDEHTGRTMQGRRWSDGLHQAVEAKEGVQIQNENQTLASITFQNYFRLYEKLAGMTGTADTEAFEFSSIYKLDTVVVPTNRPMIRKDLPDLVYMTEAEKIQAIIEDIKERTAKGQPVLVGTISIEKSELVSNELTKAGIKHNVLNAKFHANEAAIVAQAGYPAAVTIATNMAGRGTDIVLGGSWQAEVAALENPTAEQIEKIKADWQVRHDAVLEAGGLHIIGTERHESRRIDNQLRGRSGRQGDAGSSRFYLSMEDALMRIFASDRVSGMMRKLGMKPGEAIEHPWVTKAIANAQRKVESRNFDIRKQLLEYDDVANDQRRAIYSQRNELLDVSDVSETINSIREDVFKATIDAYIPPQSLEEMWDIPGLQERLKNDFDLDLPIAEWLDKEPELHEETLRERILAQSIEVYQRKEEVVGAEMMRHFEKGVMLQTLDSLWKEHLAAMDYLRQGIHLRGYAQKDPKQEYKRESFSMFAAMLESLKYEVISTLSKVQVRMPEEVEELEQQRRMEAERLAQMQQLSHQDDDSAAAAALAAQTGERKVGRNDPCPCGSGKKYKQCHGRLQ
# [2] = target: T1, Ubiquitin-activating enzyme e1, putative (Leishmania donovani (strain BPK282A1)) (UniProt E9BSI1); assay: Leishmania donovani Ubiquitin Activating Enzyme (LdE1); format: functional; conditions: 30 µM
# T1 sequence (whole entry): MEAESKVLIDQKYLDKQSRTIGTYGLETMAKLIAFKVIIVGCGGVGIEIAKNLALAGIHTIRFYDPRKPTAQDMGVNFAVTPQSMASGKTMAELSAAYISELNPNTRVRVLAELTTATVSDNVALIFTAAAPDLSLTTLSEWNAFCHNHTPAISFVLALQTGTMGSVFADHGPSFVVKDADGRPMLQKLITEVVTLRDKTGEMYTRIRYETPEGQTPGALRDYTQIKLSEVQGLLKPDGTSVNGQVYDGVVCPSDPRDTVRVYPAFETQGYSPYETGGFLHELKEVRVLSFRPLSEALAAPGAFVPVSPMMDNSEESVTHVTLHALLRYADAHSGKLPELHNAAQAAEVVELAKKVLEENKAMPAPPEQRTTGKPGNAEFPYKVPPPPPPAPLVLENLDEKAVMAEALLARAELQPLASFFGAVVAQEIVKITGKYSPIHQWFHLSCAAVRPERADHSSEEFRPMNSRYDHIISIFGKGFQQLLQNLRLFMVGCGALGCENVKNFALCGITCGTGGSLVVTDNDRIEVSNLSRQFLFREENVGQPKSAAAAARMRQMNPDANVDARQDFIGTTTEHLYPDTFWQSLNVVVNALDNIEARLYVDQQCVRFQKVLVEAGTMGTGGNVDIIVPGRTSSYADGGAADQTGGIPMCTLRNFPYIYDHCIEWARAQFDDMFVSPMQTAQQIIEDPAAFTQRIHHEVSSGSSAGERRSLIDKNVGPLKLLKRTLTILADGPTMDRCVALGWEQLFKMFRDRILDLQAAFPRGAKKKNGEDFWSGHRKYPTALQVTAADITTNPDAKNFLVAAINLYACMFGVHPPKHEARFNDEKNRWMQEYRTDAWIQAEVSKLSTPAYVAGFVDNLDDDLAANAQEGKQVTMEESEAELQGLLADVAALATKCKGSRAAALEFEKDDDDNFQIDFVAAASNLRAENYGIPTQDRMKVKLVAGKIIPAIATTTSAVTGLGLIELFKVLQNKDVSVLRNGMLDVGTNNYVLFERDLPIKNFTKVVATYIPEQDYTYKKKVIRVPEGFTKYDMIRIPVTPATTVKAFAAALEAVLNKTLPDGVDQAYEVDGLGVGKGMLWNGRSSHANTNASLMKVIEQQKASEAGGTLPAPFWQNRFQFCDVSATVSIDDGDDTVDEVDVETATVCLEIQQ
# [3] = target: AMP-activated protein kinase, AMPK (Homo sapiens) (UniProt P54646+O43741+P54619+Q9UGJ0+Q9Y478+Q13131+Q9UGI9); assay: AMP-dependent Kinase enzyme assay. An in vitro enzyme assay that detects ADP turnover that is directly proportional to AMPK activity. This uses naive AMPK that is activated during the assay with MK-8722; format: functional; conditions: 30 µM
# [4] = target: Sialic acid-binding Ig-like lectin 9 (Homo sapiens) (UniProt Q9Y336); assay: Hs-Siglec9 ALPHAscreen SOP 20170721; conditions: 10 µM
# Chain of Sialic acid-binding Ig-like lectin 9 (Homo sapiens) (Q9Y336 whole entry): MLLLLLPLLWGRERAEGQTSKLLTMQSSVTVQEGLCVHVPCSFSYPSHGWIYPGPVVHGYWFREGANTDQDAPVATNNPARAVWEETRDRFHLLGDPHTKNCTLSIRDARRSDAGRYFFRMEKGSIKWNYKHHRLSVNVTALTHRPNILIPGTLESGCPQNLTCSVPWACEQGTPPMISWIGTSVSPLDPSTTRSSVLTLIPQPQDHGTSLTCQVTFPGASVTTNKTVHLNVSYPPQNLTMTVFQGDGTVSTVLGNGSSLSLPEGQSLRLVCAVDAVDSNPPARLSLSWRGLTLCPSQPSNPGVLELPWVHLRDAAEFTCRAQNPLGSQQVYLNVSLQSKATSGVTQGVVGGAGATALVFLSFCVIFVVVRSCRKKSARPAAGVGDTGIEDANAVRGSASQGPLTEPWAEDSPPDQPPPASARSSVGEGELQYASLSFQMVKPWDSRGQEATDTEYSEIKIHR
# Trypanosoma cruzi = assay: Trypanosoma cruzi phosphomannomutase and mannose-1-phosphate guanylyltransferase assay; format: functional; conditions: 10 µM
# [5] = target: T2, Arginase-2, mitochondrial (Homo sapiens) (UniProt P78540); assay: in vitro enzyme assay to detect the production of urea directly proportional to the activity of Arginase II; format: functional; conditions: 33.3 µM; further: in the data most compounds retested in dose-response had high values
# T2 sequence (whole entry): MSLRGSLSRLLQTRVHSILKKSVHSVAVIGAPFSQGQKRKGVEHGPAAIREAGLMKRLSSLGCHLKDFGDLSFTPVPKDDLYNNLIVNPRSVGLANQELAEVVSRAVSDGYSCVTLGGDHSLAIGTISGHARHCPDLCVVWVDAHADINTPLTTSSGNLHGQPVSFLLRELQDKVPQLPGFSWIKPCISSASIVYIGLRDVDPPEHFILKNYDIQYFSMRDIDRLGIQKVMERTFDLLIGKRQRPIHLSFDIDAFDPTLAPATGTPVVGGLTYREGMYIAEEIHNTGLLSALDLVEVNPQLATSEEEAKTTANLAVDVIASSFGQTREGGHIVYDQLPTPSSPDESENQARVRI
# [6] = target: T3, Proteasome subunit beta (Trypanosoma cruzi) (UniProt O96673); assay: Trypanosoma cruzi proteasome chymotrypsin-like activity (TcProtChymo) assay.; further: in the data most compounds retested in dose-response had high values; format: functional; conditions: 9.37 µM
# T3 sequence (whole entry): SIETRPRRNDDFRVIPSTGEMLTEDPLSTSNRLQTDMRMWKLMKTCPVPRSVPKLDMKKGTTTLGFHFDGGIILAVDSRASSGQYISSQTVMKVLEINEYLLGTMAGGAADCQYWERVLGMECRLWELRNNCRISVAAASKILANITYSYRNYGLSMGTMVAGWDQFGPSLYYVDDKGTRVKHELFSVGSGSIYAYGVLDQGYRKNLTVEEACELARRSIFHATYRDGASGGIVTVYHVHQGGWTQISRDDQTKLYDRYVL
# Homo sapiens = species: Homo sapiens; assay: To identify inhibition of the IFN signalling (Jak-Stat) pathway via expression of an eGFP reporter gene under the control of an IFN-stimulated response element (ISRE) containing MxA promoter.; format: functional; conditions: 30 µM
# [7] = target: T4, Tyrosyl-tRNA synthetase, putative (Trypanosoma cruzi (strain CL Brener)) (UniProt Q4DSP6); assay: Trypanosoma cruzi tyrosyl tRNA synthetase (TcYRS) _High Tyrosine SOP; format: functional; conditions: 30 µM; further: in the data most compounds retested in dose-response had high values
# T4 sequence (whole entry): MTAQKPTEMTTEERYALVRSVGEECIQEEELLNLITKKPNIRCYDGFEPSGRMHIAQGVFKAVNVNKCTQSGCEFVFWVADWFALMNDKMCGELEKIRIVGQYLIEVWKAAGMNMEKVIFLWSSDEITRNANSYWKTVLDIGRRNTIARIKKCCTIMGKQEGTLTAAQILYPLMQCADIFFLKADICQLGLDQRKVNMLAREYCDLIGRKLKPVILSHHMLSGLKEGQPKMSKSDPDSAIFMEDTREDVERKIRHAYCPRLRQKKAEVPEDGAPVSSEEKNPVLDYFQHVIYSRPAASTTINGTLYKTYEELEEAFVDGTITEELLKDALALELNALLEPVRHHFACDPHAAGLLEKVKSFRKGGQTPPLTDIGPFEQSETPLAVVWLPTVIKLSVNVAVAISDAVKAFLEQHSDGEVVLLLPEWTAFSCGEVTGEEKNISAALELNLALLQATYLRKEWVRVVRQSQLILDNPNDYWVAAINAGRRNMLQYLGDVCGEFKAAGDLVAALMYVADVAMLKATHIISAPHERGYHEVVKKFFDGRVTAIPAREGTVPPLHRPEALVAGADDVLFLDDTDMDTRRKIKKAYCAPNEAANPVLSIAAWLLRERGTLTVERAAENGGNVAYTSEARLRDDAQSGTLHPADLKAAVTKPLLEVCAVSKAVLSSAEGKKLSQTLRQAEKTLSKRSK
# [8] = target: T4, Tyrosyl-tRNA synthetase, putative (Trypanosoma cruzi (strain CL Brener)); assay: Trypanosoma cruzi tyrosyl tRNA synthetase (TcYRS) SOP; format: functional; conditions: 30 µM
# [9] = target: Chromo domain-containing protein 1 (Saccharomyces cerevisiae (strain ATCC 204508 / S288c) (Baker's yeast)) (UniProt P32657); assay: ScCHD-1 Enzyme Inhibition Assay; format: functional; conditions: 30 µM; further: in the data most compounds retested in dose-response had high values
# Chain of Chromo domain-containing protein 1 (Saccharomyces cerevisiae (strain ATCC 204508 / S288c) (Baker's yeast)) (P32657 whole entry, the tested form may be a part): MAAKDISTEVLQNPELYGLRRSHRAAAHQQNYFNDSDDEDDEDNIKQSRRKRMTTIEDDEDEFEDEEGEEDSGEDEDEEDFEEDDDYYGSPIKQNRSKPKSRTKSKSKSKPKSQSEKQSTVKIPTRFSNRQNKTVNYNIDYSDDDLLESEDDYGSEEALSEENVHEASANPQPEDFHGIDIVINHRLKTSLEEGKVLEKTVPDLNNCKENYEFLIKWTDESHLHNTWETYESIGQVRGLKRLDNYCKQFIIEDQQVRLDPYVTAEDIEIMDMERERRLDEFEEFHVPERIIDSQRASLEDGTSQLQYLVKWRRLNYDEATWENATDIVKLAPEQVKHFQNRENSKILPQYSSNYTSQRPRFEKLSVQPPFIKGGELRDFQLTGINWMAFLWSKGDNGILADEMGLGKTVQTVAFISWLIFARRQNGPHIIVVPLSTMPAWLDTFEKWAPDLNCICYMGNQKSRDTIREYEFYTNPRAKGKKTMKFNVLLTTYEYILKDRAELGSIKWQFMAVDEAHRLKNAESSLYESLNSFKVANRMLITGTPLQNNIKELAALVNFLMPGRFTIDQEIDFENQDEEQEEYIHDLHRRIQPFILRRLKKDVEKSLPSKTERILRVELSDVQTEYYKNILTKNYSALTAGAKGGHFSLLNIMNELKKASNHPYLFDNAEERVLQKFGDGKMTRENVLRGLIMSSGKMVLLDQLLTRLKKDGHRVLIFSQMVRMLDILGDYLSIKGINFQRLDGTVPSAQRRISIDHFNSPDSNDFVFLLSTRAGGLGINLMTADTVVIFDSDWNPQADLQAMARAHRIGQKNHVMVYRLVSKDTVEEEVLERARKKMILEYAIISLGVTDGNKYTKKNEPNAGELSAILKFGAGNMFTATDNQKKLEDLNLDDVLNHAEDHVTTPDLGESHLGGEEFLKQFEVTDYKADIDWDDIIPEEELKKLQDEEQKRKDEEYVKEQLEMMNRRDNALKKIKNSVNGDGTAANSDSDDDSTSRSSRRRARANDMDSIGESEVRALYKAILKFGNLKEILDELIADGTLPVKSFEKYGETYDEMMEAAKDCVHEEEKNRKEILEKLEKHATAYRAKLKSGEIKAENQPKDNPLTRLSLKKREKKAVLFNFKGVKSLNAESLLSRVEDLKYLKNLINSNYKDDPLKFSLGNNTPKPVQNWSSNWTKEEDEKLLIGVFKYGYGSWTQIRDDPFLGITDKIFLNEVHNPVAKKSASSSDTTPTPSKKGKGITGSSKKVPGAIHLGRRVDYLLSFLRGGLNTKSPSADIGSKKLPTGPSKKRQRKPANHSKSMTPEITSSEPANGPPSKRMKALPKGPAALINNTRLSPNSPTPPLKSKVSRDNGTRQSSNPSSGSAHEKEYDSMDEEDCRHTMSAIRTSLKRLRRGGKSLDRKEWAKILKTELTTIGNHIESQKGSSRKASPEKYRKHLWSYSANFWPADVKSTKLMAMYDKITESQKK
Structure (SMILES),Percent Effect [1] [%],Percent Effect [2] [%],Percent Effect [3] [%],Percent Effect [4] [%],Percent Effect (Trypanosoma cruzi) [%],Percent Effect [5] [%],Percent Effect [6] [%],Percent Effect (Homo sapiens) [%],Percent Effect [7] [%],Percent Effect [8] [%],Percent Effect [9] [%]
Cc1ccc(C(=O)NC2CCN(C(=O)Nc3ccccn3)CC2)o1,-3.11,10.4,-3.63,-17.5,-7.15,-2.32,6.71,9.29,2.86,14.1,-18.9
CCc1nc(C)c([C@H]2CN(C)C[C@@H]2C(=O)NCCc2cnccn2)[nH]1,-4.56,8.11,3.09,6.61,1.54,2.86,6.72,3.41,10.1,17.1,-3.65
OCC1CCCN1c1cc(N2CCN(c3ccccn3)CC2)ncn1 (stereo unspecified),-1.51,2.6,5.09,12.8,-1.27,3.58,0.889,13.3,5.71,7.06,-17.6
O=C1COC2(CCN(Cc3ccc(F)cc3)CC2)CN1,-4.15,2.7,2.05,-2.96,6.25,-0.417,10.2,-6.9,5.94,15.8,-6.08
CC(C)c1nnc2n1CCN(C(=O)c1ccc(OCC(N)=O)cc1)C2,-8.09,18.2,-2.69,-4.74,4.41,-1.9,9.62,4.02,6.67,11.8,-16.8
Cc1ccc(NC2CCN(C(=O)Cn3nc(C)cc3C)CC2)nn1,-1.08,15.8,-0.776,6.59,-0.376,-0.766,17.9,6.37,3.43,12.2,-1.72
c1ccc(OCCCN2CCN(c3ccc4nncn4n3)CC2)cc1,-7.97,-18.2,-5.57,15.6,8.61,-5.69,17.6,47.8,18.4,24.4,-1.5
CCN1CC2(CC1=O)CN(Cc1cnn(C)c1)CCN(C(=O)C(C)C)C2 (stereo unspecified),-6.68,5.41,0.933,-1.78,-1.17,-1.67,7.52,8.39,7.92,6.1,2.63
COCCCNC(=O)N1CCCC(c2nncn2C)C1 (stereo unspecified),-5.16,2.63,-3.92,8.87,-3.46,0.36,7.87,5.55,0.493,-6.17,2.53
CCCOc1cccc(CNC(=O)CN2CCN(C)CC2C)c1 (stereo unspecified),-1.3,13.5,-7.22,15,1.02,-6.47,1.98,14.1,3.96,15.8,-9.26
O=C(NCCNS(=O)(=O)c1ccc2c(c1)CCCC2)c1ccoc1,-4.38,13.3,-3.34,15.1,3.41,10.9,5.41,29.3,6.01,13.6,0.0598
Cc1nn(C)c(C)c1C1CCCN1C(=O)c1cnc2n[nH]c(C)c2c1 (stereo unspecified),-5.23,16.2,-5.44,13.8,5.66,0.554,0,9.61,4.95,18.3,-3.42
N#Cc1cc(NS(=O)(=O)c2ccc(C(=O)O)cc2F)ccc1F,-2.74,-13.5,-2.89,0.735,-0.472,4.41,-3.24,-0.301,0.493,1.24,-0.823
Cc1cc(CN(C)C(=O)NC2CCS(=O)(=O)C2)no1 (stereo unspecified),-1.09,13,-2.73,-9.19,6.37,6.11,11.2,6.33,4.76,18.8,-18.4
Cc1nc(CN2CCCC2c2ccsc2)nc2ccccc12 (stereo unspecified),-1.18,-16.5,3.32,2.94,4,7.1,13.6,23.7,9.38,27.9,4.99
CCC(CNC(=O)c1ccc(Br)o1)N1CCc2ccccc2C1 (stereo unspecified),-2.45,-2.7,-0.754,2.18,2.51,-2.38,10.9,11.9,0.529,-4.88,-2.21
